Sampled rows, rich in hits. Any-hit rate of the full collection: about 19%.
SARS PLP yeast – SARS-CoV PLP inhibition in yeast; Potency, µM (doses to about 32.9 µM), for the others: top-dose activity, positive = growth rescue, usual class: activators; hit rate 0.19% among 330,000; S. cerevisiae expressing SARS-CoV PLpro, growth rescue; AID 485353; calls by dose curve; further: potency means the concentration at half of the fitted maximal effect; 0% is about no effect; nearly all actives have a fitted effect of over 55% in size
Pf growth 48h – P. falciparum growth inhibition at 48 hours (one generation). P. falciparum luciferase growth in erythrocytes, 48 h. Potency, µM (doses to about 28.7 µM), for inactives: top-dose activity change, negative = inhibition, most hits filed as inhibitors. hit rate 5.9% among 310,000. AID 504832; further: potency means the concentration at half of the fitted maximal effect; on the % scale 0 is the no-effect control and ±100 the full control effect
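Growth was read as firefly luciferase luminescence after a 48 h, 37 C, 5% CO2 exposure of compounds to reporter-bearing P. falciparum cultures (0.1% parasitemia, 2% hematocrit final) in Albumax-supplemented RPMI 1640.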
AMA1-RON2 inh – AMA1-RON2 (P. falciparum) interaction inhibition; AlphaScreen AMA1-biotinylated RON2 peptide binding; Potency, µM (highest dose often 58.2 µM), for the others: at the highest dose activity change, negative = inhibition, usual class: inhibitors; hit rate 0.2% among 360,000; AID 720542;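 further: potency means the concentration at half of the fitted maximal effect; 0% = vehicle wells and -100% = peptide control; nearly all actives have a fitted effect of over 45% in size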
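AMA1 (3D7) with his tag at 25 nM final met compounds first, then biotinylated RON2 peptide at 25 nM; detection used donor plus acceptor beads, 10 µg/mL apiece, read by AlphaScreen after 30 min at room temperature.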
Pf growth 96h – inhibits malaria parasite growth, 96 h. P. falciparum luciferase reporter growth, 96 h. Potency, µM (titrated, usually from 28.7 µM), inactives show at the top dose activity change, negative = inhibition, usual class: inhibitors. hit rate 6.9% among 320,000. AID 504834; further: potency means the concentration at half of the fitted maximal effect; on the % scale 0 is the no-effect control and ±100 the full control effect
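Luminescence readout: decreased luciferase signal marks inhibited growth of reporter-expressing P. falciparum in infected red cells (2% hematocrit, 0.05% parasitemia final), exposed to compound two generations (96 h, 37 C, 5% CO2).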
Shiga toxin inh – blocks Shiga toxin action in Vero cells. Vero cells, Shiga toxin protein synthesis inhibition reporter. inhibition, % at 38.7 µM. hit rate 9.2% among 290,000. AID 2315; in the data active means inhibition mostly above about 28%, no sharp cut-off; inactive means mostly below about 43%; further: 0% is about no effect
Cycloheximide cs – counter-screen hit for Shiga toxin inhibitors, cycloheximide. cell reporter, cycloheximide protein synthesis inhibition counterscreen. max response, %. hit rate 12% among 300,000; in the data active means max response mostly above about 13%, no sharp cut-off; inactive means mostly below about 14%; further: read at 38.3 µM for the half of the compounds with a filed dose; 0% is about no effect
* marks the source's active call; other numbers are inactive results; ? = inconclusive; nt = no result given; [ ] = another dose, or the depositor's remark. Unless noted, the call rests on the fitted dose curve; in most records, active means well fitted curve in the direction sought with a large enough effect; inconclusive means small, poorly fitted or top-dose-only effect, or another doubt; inactive means no such curve, though single readings can be large; an effect the other way counts as inactive or inconclusive.

SMILES	SARS PLP yeast	Pf growth 48h	AMA1-RON2 inh	Pf growth 96h	Shiga toxin inh	Cycloheximide cs
O=C(O)C1CC(CCCP(=O)(O)O)CCN1 (stereo unspecified)	nt	nt	nt	nt	2	9
CCOC(=O)/C(=N/Nc1ccccc1)N1CCCc2ccccc21	?	15µM*	?	?	16	1
Cc1ccc(-c2nnc(N3CCN(C(=O)COc4ccccc4)CC3)c3ccccc23)cc1	-26%	nt	-9%	5.2µM*	-12	1
COc1ccc2c(c1)C(=NN)c1cc(OC)ccc1-2	4%	?	-13%	-52%	85	45*
COc1cccc(-c2nn3c(-c4cc(C)[nH]n4)nnc3s2)c1	2%	nt	13%	10µM*	-10	-3
CC[C@@H]1CC=C[C@H]2[C@H]1C(=O)N(Cc1ccccc1)[C@H]2c1ccoc1	-11%	12µM*	14%	?	58*	12*
CS(=O)(=O)N1CCN(CC(=O)NC2CCCCC2)CC1	-1%	23%	1%	3%	-4	-2
COc1ccc(S(=O)(=O)Nc2ccc3c(c2)C(=O)N([C@@H](C)CO)C[C@H](C)[C@H](CN(C)S(=O)(=O)c2ccc(F)cc2)O3)cc1	-3%	nt	-1%	nt	nt	nt
CC(C)n1c(NCc2nc3ccccc3n2C)nc2ccccc21	-8%	?	32%	nt	0	1
Cc1cc(C)cc(N2C(=O)CN(Cc3ccccc3)C2=S)c1	-2%	15µM*	-7%	4.7µM*	-2	-1
COc1cc(CCCN2C(=O)C(=O)NC[C@@H]2C(C)O)cc(OC)c1OC (stereo partly specified)	-1%	47%	-1%	-10%	-11	-2
Cc1ccc(NS(=O)(=O)c2ccc3c(c2)NC(=O)CCS3)c(C)c1	17%	2.6µM*	-6%	10µM*	-4	-3
COC(C(=O)Nc1cccc([N+](=O)[O-])c1)c1ccccc1 (stereo unspecified)	0%	10%	-8%	47%	-5	6
Cc1ccc(CN2CCc3[nH]c(=S)[nH]c(=O)c3C2)cc1	-6%	-9%	77%	-8%	1	-1
CC(C)=NNc1nc(-c2ccc([N+](=O)[O-])cc2)cs1	-3%	-20%	21%	-12%	18*	22*
CCOC(=O)C1CCN(Cc2c(O)ccc3ccccc23)CC1	-7%	?	5%	9.3µM*	-26	9
C=CCn1cnc2c(nnn2-c2ccc(C)c(C)c2)c1=O	-2%	126%	-9%	68%	88*	40*
Cc1ccc(O)c(-c2cc(-c3ccccc3C)[nH]n2)c1	-34%	?	53%	12%	33*	-2
COc1cccc(CNC(=O)CSc2nc(=O)n(Cc3ccncc3)c3c2CCC3)c1	nt	10µM*	19%	?	nt	nt
Cc1cc(-c2nn(-c3ccccc3F)cc2CN2CCCC(C(N)=O)C2)c(C)s1 (stereo unspecified)	0%	?	5%	?	-15	-3
O=C(/C=C/c1cccs1)N1CCN(Cc2ccc3c(c2)OCO3)CC1	-20%	-12%	-9%	128%	13	-1
CC(C)(C)c1nn2cnnc2n(/N=C/c2ccc(O)cc2)c1=O	-16%	1%	18%	?	-9	-8
Cc1cc(=O)c2cc3nc(-c4cccnc4)oc3c(Br)c2o1	-3%	?	nt	10%	42	15*
Cc1cc(C)c(NC(=O)CNC(=O)Cc2ccc(S(=O)(=O)N3CCOCC3)s2)c(C)c1	-5%	?	4%	-26%	nt	nt
CCCCn1c(-c2ccc(F)c(F)c2)nc2cc3[nH]c(=O)c(C(C)C)nc3cc21	6%	-80%	31%	?	2	-2
SMILES	SARS PLP yeast	Pf growth 48h	AMA1-RON2 inh	Pf growth 96h	Shiga toxin inh	Cycloheximide cs
Cc1cc(C=O)c(C)n1-c1cccc(C(=O)O)c1	1%	29%	-19%	-11%	-4	-2
O=C(NCCOc1ccccc1Cl)C(=O)NCCOc1ccccc1Cl	0%	-3%[5.75 µM]	-3%	2.9µM*	-4	-4
CCCCn1c(O)c2n(c1=O)Cc1ccccc1N=C2c1ccc(OC)cc1	nt	nt	-7%	nt	nt	nt
COc1ccc(-c2n(-c3ccccn3)c3ccccc3[n+]2-c2ccccn2)cc1	-1%	10µM*	-1%	4.1µM*	22	4
N#Cc1c(-c2ccccc2)ccn(Cc2cccc(Cl)c2)c1=O	2%	?	-6%	13µM*	9	8
c1ccc2nc(NN=C3CCCCC3)ccc2c1	nt	nt	6%	nt	nt	nt
O=C(CS(=O)(=O)c1ccccc1)c1ccc2c(c1)OCCO2	?	274%	17%	?	58*	45*
Cc1csc2ncc(C(=O)Nc3ccon3)c(=O)n12	-14%	18%	8%	2.6µM*	9	1
COc1ccc(C)cc1NC(=O)Nc1ccncc1	26%	?	0%	?	-12	2
O=C1c2ccccc2C(Nc2ccc3c(c2)OCO3)N1Cc1ccco1 (stereo unspecified)	4%	-13%	-4%	?	21*	10
CC1(C)C(=O)C=C(N2CCCCC2)c2ccccc21	nt	nt	12%	nt	nt	nt
Cc1cc(NS(C)(=O)=O)c(=O)n(Cc2cccc(F)c2)c1	-12%	17%	-2%	2.6µM*	-2	-3
O=C(NCc1ccccc1Cl)c1cc(C(=O)C2CC2)c[nH]1	4%	?	-7%	-9%	-15	1
Cc1ccn2c(Nc3ccc4c(c3)OCO4)c(-c3ccc(O)cc3)nc2c1	0%	?	-25%	12µM*	41	11
O=C(NNC(=O)C1CC(c2cccs2)=NO1)NC1CCCCC1 (stereo unspecified)	1%	16%	57%	7%	-5	-1
CC1=C(C#N)C(C(F)(F)F)(C(F)(F)F)N=C(c2ccco2)N1	2%	-6%	3%	8.3µM*	-11	-4
O=C(Nc1nnc(C2CC2)s1)C1Cc2ccccc2CN1S(=O)(=O)c1cccs1 (stereo unspecified)	?	?	0%	?	75*	17*

Source: PubChem BioAssay (National Center for Advancing Translational Sciences (NCATS))
